Test results reported in PubChem BioAssay.

What was measured:
[1] = test system: Botulinum neurotoxin type F light chain protease (Clostridium botulinum); experiment: Clostridium botulinum type F light chain protease inhibitors, microsphere substrate cleavage, validation (AID 588459); details: multiplex microsphere protease substrate cleavage assay, flow cytometry; at 10 µM; active compounds read high
[2] = biological target: Botulinum neurotoxin type A (Clostridium botulinum) (UniProt P0DPI0); experiment: BoNT/A light chain protease inhibitors, biochemical, multiplex microsphere flow cytometry, validation set (AID 588460); details: at 10 µM, active compounds read high
Chain of Botulinum neurotoxin type A (Clostridium botulinum) (P0DPI0 whole entry, looked up): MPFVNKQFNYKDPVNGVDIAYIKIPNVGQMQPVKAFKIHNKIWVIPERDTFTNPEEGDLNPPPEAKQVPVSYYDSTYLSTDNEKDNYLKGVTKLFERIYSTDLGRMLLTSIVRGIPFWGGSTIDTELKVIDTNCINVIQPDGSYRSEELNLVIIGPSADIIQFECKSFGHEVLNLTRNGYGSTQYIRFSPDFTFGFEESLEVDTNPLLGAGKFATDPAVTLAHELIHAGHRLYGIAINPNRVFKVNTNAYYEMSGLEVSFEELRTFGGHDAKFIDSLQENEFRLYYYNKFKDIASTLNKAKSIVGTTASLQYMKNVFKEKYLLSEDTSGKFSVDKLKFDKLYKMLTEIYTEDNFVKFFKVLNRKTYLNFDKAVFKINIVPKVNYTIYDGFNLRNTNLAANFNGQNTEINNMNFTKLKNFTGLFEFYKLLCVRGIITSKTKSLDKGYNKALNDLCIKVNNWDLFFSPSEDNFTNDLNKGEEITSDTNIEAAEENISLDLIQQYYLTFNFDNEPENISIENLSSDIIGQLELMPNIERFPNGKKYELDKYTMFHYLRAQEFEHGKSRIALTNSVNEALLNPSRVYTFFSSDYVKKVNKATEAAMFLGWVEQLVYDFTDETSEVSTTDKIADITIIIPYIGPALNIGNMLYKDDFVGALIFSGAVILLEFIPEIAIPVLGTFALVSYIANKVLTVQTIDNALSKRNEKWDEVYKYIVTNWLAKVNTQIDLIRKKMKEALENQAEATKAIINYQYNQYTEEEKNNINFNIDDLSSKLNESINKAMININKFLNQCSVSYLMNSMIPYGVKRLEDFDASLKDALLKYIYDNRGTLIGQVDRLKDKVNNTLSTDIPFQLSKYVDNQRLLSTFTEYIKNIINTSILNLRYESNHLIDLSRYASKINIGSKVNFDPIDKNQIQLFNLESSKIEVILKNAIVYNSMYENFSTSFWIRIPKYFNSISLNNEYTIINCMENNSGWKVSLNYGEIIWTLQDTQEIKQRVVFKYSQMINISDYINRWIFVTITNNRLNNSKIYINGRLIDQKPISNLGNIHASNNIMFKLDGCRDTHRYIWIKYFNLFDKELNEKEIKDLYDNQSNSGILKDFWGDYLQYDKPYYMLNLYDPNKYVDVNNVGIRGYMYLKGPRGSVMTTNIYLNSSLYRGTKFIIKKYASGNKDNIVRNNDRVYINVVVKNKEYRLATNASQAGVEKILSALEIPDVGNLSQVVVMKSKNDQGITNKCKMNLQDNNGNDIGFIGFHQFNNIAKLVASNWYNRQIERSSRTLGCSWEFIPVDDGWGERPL

[3] = biological target: Lethal factor (Bacillus anthracis) (UniProt P15917); experiment: Bacillus anthracis lethal factor inhibition, microsphere flow cytometry protease assay, validation at 10 µM (AID 588461); details: multiplex microsphere protease cleavage assay, active compounds read high
Chain of Lethal factor (Bacillus anthracis) (P15917 whole entry, looked up): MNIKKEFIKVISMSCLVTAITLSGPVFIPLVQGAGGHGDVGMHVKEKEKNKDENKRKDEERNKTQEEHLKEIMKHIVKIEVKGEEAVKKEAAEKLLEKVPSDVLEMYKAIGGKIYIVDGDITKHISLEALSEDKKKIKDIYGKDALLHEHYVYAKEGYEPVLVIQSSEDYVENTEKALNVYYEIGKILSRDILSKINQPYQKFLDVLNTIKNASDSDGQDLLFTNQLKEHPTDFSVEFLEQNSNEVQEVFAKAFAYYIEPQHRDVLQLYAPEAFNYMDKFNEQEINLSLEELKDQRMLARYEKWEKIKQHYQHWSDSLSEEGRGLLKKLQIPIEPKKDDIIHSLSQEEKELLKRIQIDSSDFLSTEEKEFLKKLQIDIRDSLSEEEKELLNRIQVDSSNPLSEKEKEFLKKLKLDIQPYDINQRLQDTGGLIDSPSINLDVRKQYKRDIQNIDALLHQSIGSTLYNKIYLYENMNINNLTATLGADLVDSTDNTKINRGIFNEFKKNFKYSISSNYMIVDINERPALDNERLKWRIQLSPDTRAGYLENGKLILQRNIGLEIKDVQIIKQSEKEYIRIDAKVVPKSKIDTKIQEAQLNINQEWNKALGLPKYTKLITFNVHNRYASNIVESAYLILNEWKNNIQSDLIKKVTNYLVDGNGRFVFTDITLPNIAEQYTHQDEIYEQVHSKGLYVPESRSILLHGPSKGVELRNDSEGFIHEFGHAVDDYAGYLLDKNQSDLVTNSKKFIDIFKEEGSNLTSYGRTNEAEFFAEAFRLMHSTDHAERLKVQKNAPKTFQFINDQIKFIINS

Measured: inhibition

Nc1nc2ccc(OC(F)(F)F)cc2s1
inactive: [1] 0.4% | [2] -0.1% | [3] 1.8%

CC(C)COc1ccc(Cc2cnc(N)nc2N)cc1
inactive: [1] 5% | [2] 2% | [3] 1.9%

COc1ccc(C2CC(c3ccc([N+](=O)[O-])cc3)=NN2C(=O)c2ccccc2)cc1OC (configuration not stated)
inactive: [1] 10.2% | [2] 7.9% | [3] 2.3%

O=C(CCNNC(=O)c1ccncc1)NCc1ccccc1
inactive: [1] 4.1% | [2] 0.9% | [3] 5.5%

CC(OC(=O)c1cc(=O)[nH]c2ccccc12)C(=O)c1ccccc1 (configuration not stated)
inactive: [1] 2.3% | [2] -2.4% | [3] -6.9%

O=C(COc1ccccc1)N1CCN(c2ccccc2)CC1
inactive: [1] -3.8% | [2] 0% | [3] -0.7%

COc1cc(OC)c(C2C(C#N)=C(N)OC3=C2C(=O)CC(C)(C)C3)cc1OC (configuration not stated)
inactive: [1] -2.6% | [2] 0.8% | [3] 4.6%

CCOC(=O)C(=O)N1CCN(c2ccccc2OC)CC1
inactive: [1] 1.5% | [2] -1.1% | [3] -4.9%

CO[C@H]1C=CO[C@@]2(C)Oc3c(C)c(O)c4c(O)c(c(C=NN5CCN(C)CC5)c(O)c4c3C2=O)NC(=O)C(C)=CC=C[C@H](C)[C@H](O)[C@@H](C)[C@@H](O)[C@@H](C)[C@H](OC(C)=O)[C@@H]1C
inactive: [1] -7.2% | [2] 0.5% | [3] -7.3%

Cc1ccc(Cl)c(Nc2ccccc2C(=O)O)c1Cl
inactive: [1] -4.5% | [2] 0.2% | [3] 0.3%

COc1ccc(-c2nc(NC(C)=O)sc2-c2ccc(OC)cc2)cc1
inactive: [1] 3% | [2] 1% | [3] 2.3%

CCOC(=O)C1=C(N)Oc2c(c(=O)[nH]c3ccccc23)C1c1ccccc1 (configuration not stated)
inactive: [1] 0.4% | [2] 1.1% | [3] -1.6%

CCCC(=O)O[C@]1(C(=O)COC(C)=O)CC[C@H]2[C@@H]3C[C@H](F)C4=CC(=O)C=C[C@]4(C)[C@@]3(F)[C@@H](O)C[C@@]21C
inactive: [1] -1.4% | [2] 0.4% | [3] -0.6%

O=C(O)CCn1cnc2ccccc2c1=O
inactive: [1] 1.4% | [2] 0.3% | [3] -3.5%

O=C(Cc1ccccc1[N+](=O)[O-])NCCCN1CCOCC1
inactive: [1] -1.6% | [2] -0.1% | [3] 6.7%

COc1cc(CO)ccc1OCc1nnnn1-c1ccc(C)cc1
inactive: [1] -0.2% | [2] -1% | [3] -8.2%

CN(C)C(=O)Oc1ccc[n+](C)c1
inactive: [1] -1.5% | [2] -0.6% | [3] -0.5%

Cc1ncc([N+](=O)[O-])n1CC(C)O (configuration not stated)
inactive: [1] -0.2% | [2] 1.1% | [3] 0.3%

CC(=O)CC(c1ccc([N+](=O)[O-])cc1)c1c(O)c2ccccc2oc1=O (configuration not stated)
inactive: [1] 0.7% | [2] 0.2% | [3] -1.2%

Cc1cc(=O)oc(C)c1C(=O)NCCC(C)C
inactive: [1] -1.3% | [2] -0.2% | [3] 4%

CCCCCCC(=O)N(O)C1CC(=O)N(Cc2ccccc2)C1=O (configuration not stated)
inactive: [1] 0.4% | [2] -0.7% | [3] 3.7%

CC(C)CN(C)Cc1c(C(=O)N2CCc3ccccc3C2)nc2ccc(Cl)cn12
inactive: [1] 2.4% | [2] 0.6% | [3] 1%

COc1ccc(CN2CCCC(C(=O)c3ccc(Cl)cc3)C2)cc1Cn1cccn1 (configuration not stated)
inactive: [1] 1.9% | [2] -0.6% | [3] 3.9%

O=C(O)Cc1ccc(-c2ccccc2)cc1
inactive: [1] 0.5% | [2] -1.2% | [3] 0.5%

CC(=O)c1c[nH]c2ccc(C)cc2c1=O
inactive: [1] -1.7% | [2] -0.6% | [3] -1.2%

O=C(O)CCSc1nc2ccccc2s1
inactive: [1] -0.7% | [2] -1.2% | [3] -9.8%

CC(NC(=O)c1cccnc1)C(=O)O (configuration not stated)
inactive: [1] -0.3% | [2] -0.4% | [3] -4.7%

O=C(OCCN1CCOCC1)c1cccs1
inactive: [1] -2.8% | [2] -0.9% | [3] -1.2%

CCCCOc1ccc(CC(=O)NO)cc1
inactive: [1] -1.6% | [2] -0.2% | [3] 0.6%

Cn1c([N+](=O)[O-])cnc1COC(N)=O
inactive: [1] 1.4% | [2] -0.6% | [3] -1.2%

CCCC(=O)Nc1ncnc2c1ncn2[C@@H]1O[C@@H]2COP(=O)(O)O[C@H]2[C@H]1OC(=O)CCC
inactive: [1] -0.5% | [2] -1% | [3] -2.7%

CCCN(CCC)S(=O)(=O)c1ccc(C(=O)O)cc1
inactive: [1] 2.8% | [2] 1.1% | [3] 0%

CCOc1ccc2ccccc2c1CNc1nnnn1C
inactive: [1] -0.1% | [2] -1.2% | [3] -1.5%

Cc1nc(C2CC(=O)OC23CCCCC3)cs1 (configuration not stated)
inactive: [1] 0.3% | [2] -0.7% | [3] -10.4%

COc1ccc(CCNC(=O)c2c(O)c3c([nH]c2=O)CCCC3)cc1
inactive: [1] 2.6% | [2] 0.3% | [3] -14.2%

C[N+](C)(C)CCCC(=O)c1ccc2c(c1)OCO2
inactive: [1] -4% | [2] -1.8% | [3] -6%

COC(=O)C1=CN(Cc2cccs2)C=C(C(=O)OC)C1c1cccc(Cl)c1
inactive: [1] -4.5% | [2] -0.4% | [3] -4%

FC(F)(F)c1ccc(-c2noc(CN3CCCN(C4CCCCC4)CC3)n2)cc1
inactive: [1] -2% | [2] -1.4% | [3] -7%

CC1(C)CC(c2csc(N)n2)CCO1 (configuration not stated)
inactive: [1] -0.4% | [2] -1% | [3] -8.4%

COc1ccc(C(=O)C2CCCCC2=O)cc1 (configuration not stated)
inactive: [1] 1.5% | [2] 0.2% | [3] -1.2%

CCNC(=S)Nc1ccc(OC(F)(F)F)cc1
inactive: [1] 2.2% | [2] 2.8% | [3] 3%

CC(=O)N(CCC1(C(C)C)CCOC(C)(C)C1)Cc1ccco1 (configuration not stated)
inactive: [1] -2% | [2] -1.4% | [3] 0.2%

C[C@]12CC[C@@H]3c4ccc(O)cc4CC[C@H]3[C@@H]1CC[C@@H]2OC(=O)CCC(=O)O
inactive: [1] -0.1% | [2] -0.4% | [3] -10%

CCOc1ccc(NC2OC(C)C(O)C(O)C2O)c([N+](=O)[O-])c1 (configuration not stated)
inactive: [1] 3.1% | [2] -0.7% | [3] 11.5%

COc1ccc(CNCCC2(C(C)C)CCOC(C)(C)C2)cc1 (configuration not stated)
inactive: [1] 1.9% | [2] 0.8% | [3] -4%

O=C(N1CCCCC1)C1(c2ccccc2)CCOCC1
inactive: [1] 1.7% | [2] 1.3% | [3] -2.1%

O=c1nc2cccc3c2=c(/c1=C(\O)c1ccccc1)c1ccccc1c3=O
inactive: [1] 3.2% | [2] 0.6% | [3] -0.8%

CC(C)(C)OC(=O)NCCC(=O)Oc1ccc2ccc(=O)oc2c1
inactive: [1] -1.5% | [2] -0.8% | [3] 0.5%

COC(=O)CN1C(=S)N(c2ccc(F)cc2)C(=O)C1CC(=O)Nc1ccccc1 (configuration not stated)
inactive: [1] -5.7% | [2] -2% | [3] -5.6%

CC1(C)Cc2ccccc2-c2nc(-c3ccccc3)oc(=O)c21
inactive: [1] -1.9% | [2] 0% | [3] -0.2%

COc1ccc(NC(=O)CC(c2ccccc2)c2ccco2)cc1 (configuration not stated)
inactive: [1] 2.3% | [2] 0.9% | [3] 9.1%

O=C(Nc1ncc2c(n1)CC(c1ccco1)CC2=O)c1ccco1 (configuration not stated)
inactive: [1] -2.6% | [2] -3.2% | [3] -10.4%

CC1(C)c2ccccc2N2CC(=O)N(CC(N)=O)C21C (configuration not stated)
inactive: [1] 1.5% | [2] -1.4% | [3] -5%

CC(=O)C1=C(O)C(=O)OC1c1ccc(C)cc1 (configuration not stated)
inactive: [1] 9.7% | [2] 1.4% | [3] -4.5%

CC(C(=O)O)c1ccc(N2Cc3ccccc3C2=O)cc1 (configuration not stated)
inactive: [1] 1.4% | [2] -1.6% | [3] -4.3%

CN(C)CCOC(c1ccccc1)c1ccccc1
inactive: [1] -0.7% | [2] 0.3% | [3] -5%

CCOCCn1c(C(C)O)nc2ccccc21 (configuration not stated)
inactive: [1] 4% | [2] 0.3% | [3] 3.1%

COCCCNc1nc2c([nH]1)c(=O)[nH]c(=O)n2C
inactive: [1] 2.6% | [2] 1.1% | [3] 1.3%

CCOC(=O)c1oc2cc(OCC(N)=O)ccc2c(=O)c1-c1ccc(OC)c(OC)c1
inactive: [1] -3.1% | [2] 1.1% | [3] 1.9%

CCOC(=O)C1C2C=CC3(CN(c4ccc(Cl)c(F)c4)C(=O)C13)O2 (configuration not stated)
inactive: [1] 2.9% | [2] -2.3% | [3] 6.8%

CN(C)CCN(Cc1ccc(Cl)cc1)c1ccccn1
inactive: [1] -0.9% | [2] 0.1% | [3] -1.2%

Cc1ccc2c(c1)C(CCN)C(=O)N2Cc1ccccc1 (configuration not stated)
inactive: [1] -1% | [2] 0.7% | [3] 6.7%

Clc1ccc2c(c1)C(N1CCNCC1)=Nc1ccccc1O2
inactive: [1] 3.1% | [2] 2.2% | [3] -6.2%

CCCCCCCC(=O)OCC(=O)[C@@]1(O)CC[C@H]2[C@@H]3CCC4=CC(=O)CC[C@]4(C)[C@H]3[C@@H](O)C[C@@]21C
inactive: [1] -3.8% | [2] 0.3% | [3] 4.7%
